Test in all cases: NCI-60 one-dose screen, 48 h (100 = growth as untreated, 0 = no growth, -100 = all killed)
Holding throughout (conditions): 10 µM unless noted

The test system of assay [1] is NCI-H23 lung.
Assay [2] has as its system NCI-H226 lung.
Assay [3] relates to NCI-H322M lung.
The test system of assay [4] is HOP-62 NSCLC.
In assay [5] the test system is NCI-H460 lung.
Assay [6] deals with HOP-92 NSCLC.
Assay [7] relates to NCI-H522 lung.
The test system of assay [8] is A549/ATCC NSCLC.
Assay [9] has as its system 786-0 renal.
In assay [10] the test system is COLO 205 colon.

This is part of a sample that, as a whole, favours compounds with a hit. Of some 83,000 tested, about 20% had one in any assay.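 The endpoint reported here, percent growth, reads 100 for growth as untreated, 0 for no net growth and -100 for all cells dead.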 A number with no mark means an inactive call. The source made the active and inactive calls. Rule for the calls: active = growth percent below 10; inactive = the rest.

`CC(O)CN1CCCCC1` (stereo not given): the growth in [1] was 100%; in assay [2], 106%; in assay [3], 111%; in assay [4], 122%; in assay [5], 104%; in assay [6] it was 111%. In addition, the growth is 88.8% in assay [7], 105% in assay [8], 105% in [9] and 111% in [10].
For the compound `C=C[C@@H]1C[C@H](O)Cc2cc(F)ccc2N1`, the growth in [1] was 97.4%; in assay [2], 87%; in assay [3], 112%; in [4] it was 88%; in [5], 98%; in assay [6], 56.2%. For the same compound, the growth in [7] is 92.9%; in assay [8] it was 98%; in [9], 100%; in assay [10], 107%.
As to `Cc1ccc(CSC(=N)N)cc1C`, the growth was 108% in assay [1]; 104% in assay [2]; 111% in [3]; 110% in assay [4]; 109% in assay [5]; 67.4% in [6]. Further, the growth in assay [7] was 101%; in assay [8] it was 103%; in assay [9] it was 103%; in [10], 107%.
Regarding `O=C(CSC1CCc2ccccc21)N/N=C/c1ccccc1O` (stereo not given), the growth was 55.5% in assay [1]; 67.7% in assay [2]; 22.6% in assay [3]; 47.5% in [4]; 30.9% in assay [5]; 77.4% in [6]. In addition, the growth in assay [7] is 7.47% (active); in assay [8], 48.2%; in assay [9], 66.6%; in assay [10], 45.7%.
For the compound `C/C(=N/NC(=S)Nc1ccccc1)c1nc2ccc(Cl)cc2[nH]1`, the growth in assay [1] was -45.3% (active); in [2] it was -42.4% (active); in [3], -40.4% (active); in assay [4] it was -97.1% (active); in [5] it was -66.6% (active); in assay [6], -68.8% (active). The growth was -93.4% (active) in [7], -10.9% (active) in assay [8], -47.6% (active) in assay [9] and -89.3% (active) in [10].
Consider `CCc1ccc(-c2ccc(=O)n(-c3ccc(S(N)(=O)=O)cc3)n2)cc1`, for which the growth in assay [1] is 59.9%; in assay [2], 94.1%; in [3], 115%; in [4], 56.9%; in assay [5], 12.6%; in assay [6], 65.7%. Moreover, the growth in assay [7] was -33.6% (active); in assay [8], 18%; in assay [9] it was 50%; in assay [10], 26%.
For `COc1ccc2c(c1)NC1=C(C(=O)OC1)C2c1cc(OC)c2c(c1)OCO2` (stereo not given), the growth in assay [1] is 33%; in assay [2] it was 34%; in assay [3] it was 52.4%; in assay [4], 43.2%; in assay [5], 4.54% (active); in [6], 43.8%. Moreover, the growth in assay [7] was -13.1% (active); in assay [8] it was 12%; in [9], 22.3%; in assay [10], -56.9% (active).
For the compound `O=C(CSc1nc2ccccc2[nH]1)c1ccc(N2CCOCC2)cc1`, the growth was 92.9% in [1]; 97.6% in [2]; 99.5% in assay [3]; 104% in assay [4]; 104% in assay [5]; 104% in [6]. Further, the growth is 102% in assay [7], 102% in [8], 96.4% in assay [9] and 117% in [10].
Regarding `COc1cccc(-c2nc3sccn3c2-c2ccnc(NCCCNS(=O)(=O)c3ccc(F)cc3)c2)c1`, the growth is 30.6% in assay [1]; 27.5% in [2]; 69.9% in assay [3]; 64.1% in assay [4]; 34.8% in assay [5]; 58.8% in assay [6]. Further, the growth in assay [7] was 29.3%; in assay [8] it was 23.2%; in [9] it was 56.8%; in [10], 33.1%.
Turning to `CCOC(=O)C1=C(C)NC(C)=C(C(=O)OCC)C1(C)C`, the growth in assay [1] is 113%; in assay [2], 98.8%; in assay [3] it was 107%; in assay [4], 102%; in assay [5] it was 111%; in [6], 98.3%. Besides, the growth in [7] is 98.1%; in assay [8], 93.2%; in assay [9] it was 88.2%; in assay [10], 113%.
Turning to `COc1ccc(C2=C(c3cc(OC)c(OC)c(OC)c3)C(=O)CC2)cc1`, the growth in assay [1] was 14.2%; in assay [2], 46.5%; in assay [3], 47.8%; in assay [4], 38.1%; in assay [5], 0.331% (active); in assay [6], 40%. For the same compound, the growth was -35.5% (active) in assay [7], 24.7% in assay [8], 28.9% in assay [9] and -27.9% (active) in assay [10].
For the compound `COc1ccc(/C=C2\Oc3cc(OCCCN4CCCC4)ccc3C2=O)cc1`, the growth in assay [1] was 87.2%; in assay [2], 93%; in [3], 93.1%; in assay [4], 89.7%; in assay [5], 68.5%; in assay [6], 82.2%. Moreover, the growth in assay [7] was 85.7%; in [8] it was 90.6%; in assay [9], 93%; in assay [10], 93.5%.
For the compound `COc1cc(C2C3=C(COC3=O)Nc3cc4c(cc32)CCC4)cc2c1OCO2` (stereo not given), the growth in assay [1] was 19.6%; in assay [2], 31.9%; in assay [3], 50.7%; in assay [4], 35.5%; in [5] it was 7.05% (active); in assay [6], 41.1%. In addition, the growth in assay [7] was -3.96% (active); in assay [8], 18.7%; in assay [9], 18.1%; in assay [10], -63.1% (active).
As for `O=C1/C(=C/c2ccc(Cl)cc2)CN(Cc2cn(CCNc3ccnc4cc(Cl)ccc34)nn2)C/C1=C\c1ccc(Cl)cc1`, the growth was -71.3% (active) in assay [1]; -70.6% (active) in assay [2]; -87% (active) in assay [3]; -100% (active) in assay [4]; -78.6% (active) in [5]; -75% (active) in [6]. Also, the growth in [7] was -99.4% (active); in assay [8] it was -85.1% (active); in assay [9], -88.7% (active); in assay [10], -100% (active).
